PAFAH2 FP inh = inhibitors of human PAFAH2. Q99487. recombinant PAFAH2, FP-rhodamine activity probe, fluorescence polarization. inhibition, % at 3.39 µM. 340,000 compounds, 0.99% hits. AID 492956;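 active means inhibition above the mean over all tested compounds plus 3 SD, cut at about 30% in these data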;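 further: inhibitors block probe labeling of enzyme so polarization drops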
pPAFAH inh = inhibitors of human plasma PAF acetylhydrolase (pPAFAH); Q13093; recombinant pPAFAH, FP-rhodamine probe fluorescence polarization; inhibition, % at 3.39 µM; 330,000 compounds, 1.5% hits;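 active means inhibition above the mean inhibition across the screen plus 3 SD, cut at about 25% in these data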;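 further: inhibitors block binding of the rhodamine activity-based probe so polarization drops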
Fam108B inh = blocks mouse Fam108B hydrolase in RBBP9 counter-screen; recombinant Fam108B, FP-Rh probe fluorescence polarization; inhibition, % at 9.51 µM; 300,000 compounds, 0.33% hits; AID 1947;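 active means inhibition above the screen mean inhibition plus 3 SD, computed separately per campaign, cut at about 18% in these data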;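 further: inhibitors lower polarization as less probe binds the enzyme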
PME-1 primary = blocks human protein phosphatase methylesterase 1 | Q9Y570 | 320,000 compounds, 0.53% hits | recombinant PME-1, FP-Rh probe fluorescence polarization | AID 2130 | inhibition, % at 5.9 µM;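 active means inhibition above the campaign mean of all compounds plus 3 SD, cut at about 26% in these data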;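 further: competitive labeling of PME-1 active site by serine hydrolase directed probe; inhibitors block probe labeling so polarization falls and inhibition rises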
Target sequence (Q9Y570 whole entry, looked up): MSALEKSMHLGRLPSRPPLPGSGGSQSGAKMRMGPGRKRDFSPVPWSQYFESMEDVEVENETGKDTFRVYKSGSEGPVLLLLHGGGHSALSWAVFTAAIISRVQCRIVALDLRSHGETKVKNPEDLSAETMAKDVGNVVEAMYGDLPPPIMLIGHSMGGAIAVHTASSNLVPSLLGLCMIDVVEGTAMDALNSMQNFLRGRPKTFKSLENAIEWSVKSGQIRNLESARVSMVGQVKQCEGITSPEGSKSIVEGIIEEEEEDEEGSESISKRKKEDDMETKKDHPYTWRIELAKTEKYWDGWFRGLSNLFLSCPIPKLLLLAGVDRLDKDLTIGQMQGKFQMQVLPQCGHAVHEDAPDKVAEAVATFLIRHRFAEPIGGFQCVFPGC
PAFAH1B2 inh = blocks human PAF acetylhydrolase 1b catalytic subunit 2 | P68402 | recombinant PAFAH1B2, FP-rhodamine activity probe, fluorescence polarization | inhibition, % at 3.39 µM | 340,000 compounds, 1.2% hits;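 active means inhibition above the mean of all tested compounds plus 3 SD, cut at about 24% in these data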
PAFAH1B3 FP inh = inhibitors of human PAFAH1B3; AID 492972; 340,000 compounds, 0.28% hits; inhibition, % at 3.39 µM; recombinant PAFAH1B3, FP-rhodamine probe, fluorescence polarization;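 active means inhibition above the screen-wide average of all tested compounds plus 3 SD, cut at about 25% in these data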
pPAFAH FP conf = pPAFAH (human) inhibition, confirmed. shares compounds with pPAFAH inh. inhibition, % at 3.39 µM. recombinant pPAFAH, FP-Rh probe fluorescence polarization. 2,300 compounds, 72% hits;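 active means mean inhibition of the triplicate above the hit cutoff set for the earlier primary screen, cut at about 25% in these data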
Numbers stand for hits. In the library only some 2.9% were active in any assay of this set; here they are far more common.

Results for COc1ccc(C)cc1NC(=O)CN1CCN(S(=O)(=O)c2ccc(C(C)C)cc2)CC1 ?
PAFAH2 FP inh: inactive; pPAFAH inh: inactive; Fam108B inh: inactive; PME-1 primary: inactive; PAFAH1B2 inh: inactive; PAFAH1B3 FP inh: inactive

What do the screens show for `O=C(Nc1cccc(NC(=O)c2ccc(Cl)cc2Cl)c1)c1cccnc1`?
PAFAH2 FP inh: inactive; pPAFAH inh: inactive; Fam108B inh: inactive; PME-1 primary: inactive; PAFAH1B2 inh: inactive; PAFAH1B3 FP inh: inactive

How did CC(C)(C)c1cc(NCCCn2ccnc2)n2ncc(-c3ccc(Cl)cc3)c2n1 do in these assays?
PAFAH2 FP inh: inactive; pPAFAH inh: 39; Fam108B inh: inactive; PME-1 primary: inactive; PAFAH1B2 inh: inactive; PAFAH1B3 FP inh: inactive; pPAFAH FP conf: inactive

What do the screens show for `O=C1NC(=S)S/C1=C\c1ccc(SCc2ccccc2)o1`?
PAFAH2 FP inh: inactive; pPAFAH inh: 40; Fam108B inh: inactive; PME-1 primary: inactive; PAFAH1B2 inh: 71; PAFAH1B3 FP inh: inactive; pPAFAH FP conf: 58

What do the screens show for `Cc1ccc(C(=O)NCC(=O)Nc2ccc(S(=O)(=O)Nc3cc(C)nc(C)n3)cc2)cc1`?
PAFAH2 FP inh: inactive; pPAFAH inh: inactive; PAFAH1B2 inh: inactive; PAFAH1B3 FP inh: inactive

Results for CC1CCCC(NC(=O)COC(=O)c2ccc3ccccc3n2)C1C (stereo not given) ?
PAFAH2 FP inh: inactive; pPAFAH inh: inactive; Fam108B inh: inactive; PME-1 primary: inactive; PAFAH1B2 inh: inactive; PAFAH1B3 FP inh: inactive

Results for O=C1NC(=S)S/C1=C\c1ccc(SCc2ccco2)o1 ?
PAFAH2 FP inh: inactive; pPAFAH inh: 69; Fam108B inh: inactive; PME-1 primary: inactive; PAFAH1B2 inh: inactive; PAFAH1B3 FP inh: inactive; pPAFAH FP conf: 55

Results for O=C(COC(=O)c1cc2c(s1)CCC2)Nc1ccc(F)cc1 ?
PAFAH2 FP inh: 87; pPAFAH inh: 44; Fam108B inh: inactive; PME-1 primary: inactive; PAFAH1B2 inh: inactive; PAFAH1B3 FP inh: inactive; pPAFAH FP conf: 38

What do the screens show for `O=[N+]([O-])c1ccc(-c2csc(N/N=C/c3cccnc3)n2)cc1`?
PAFAH2 FP inh: inactive; pPAFAH inh: inactive; Fam108B inh: inactive; PME-1 primary: inactive; PAFAH1B2 inh: inactive; PAFAH1B3 FP inh: inactive

How did Cc1ccc(-n2nc(C)c(=O)c(-c3ccccc3)c2NC(=O)C(C)C)cc1 do in these assays?
pPAFAH inh: inactive; Fam108B inh: inactive; PME-1 primary: inactive

How did NC(=O)COC(=O)CSc1ccc2ccccc2c1 do in these assays?
PAFAH2 FP inh: inactive; pPAFAH inh: inactive; Fam108B inh: inactive; PME-1 primary: inactive; PAFAH1B2 inh: inactive; PAFAH1B3 FP inh: inactive

How did COc1ccc(CCNC(=O)COC(=O)/C=C/c2ccc3c(c2)OCO3)cc1OC do in these assays?
PAFAH2 FP inh: inactive; pPAFAH inh: inactive; PAFAH1B2 inh: inactive; PAFAH1B3 FP inh: inactive

What do the screens show for `CCCC1=NN2C(=N)/C(=C\c3ccc(SCc4ccco4)o3)C(=O)N=C2S1`?
PAFAH2 FP inh: inactive; pPAFAH inh: 60; Fam108B inh: inactive; PME-1 primary: inactive; PAFAH1B2 inh: inactive; PAFAH1B3 FP inh: inactive; pPAFAH FP conf: 61

What do the screens show for `Cc1cc(C)nc(N/N=C/C2=C(N3CCOCC3)C(=C/c3ccccc3)/CC2)n1`?
PAFAH2 FP inh: inactive; pPAFAH inh: 65; Fam108B inh: inactive; PME-1 primary: inactive; PAFAH1B2 inh: inactive; PAFAH1B3 FP inh: inactive; pPAFAH FP conf: 82

Results for CCOC(=O)c1ccc(NC(=O)c2c(N)n(Cc3ccccc3)c(=O)[nH]c2=O)cc1 ?
PAFAH2 FP inh: inactive; pPAFAH inh: inactive; Fam108B inh: inactive; PME-1 primary: inactive; PAFAH1B2 inh: inactive; PAFAH1B3 FP inh: inactive

Results for CCc1nc2ccccc2c(C(=O)OCCN2C(=O)c3ccccc3C2=O)c1C ?
PAFAH2 FP inh: inactive; pPAFAH inh: inactive; Fam108B inh: inactive; PME-1 primary: inactive; PAFAH1B2 inh: inactive; PAFAH1B3 FP inh: inactive

What do the screens show for `Cc1cc(=O)[nH]c(N/N=C/C2=C(N3CCOCC3)C(=C\c3ccc(Cl)cc3)/CC2)n1`?
PAFAH2 FP inh: inactive; pPAFAH inh: 54; Fam108B inh: inactive; PME-1 primary: inactive; PAFAH1B2 inh: inactive; PAFAH1B3 FP inh: inactive; pPAFAH FP conf: 47

From PubChem
